Assay results reported in the supplement of paper PMC12340641.
Where a name gives a salt, the structure may show the parent alone.

test system: HEK293FT dCK*-only; test: relative growth in counter assay (no AraC = 100%, AraC + DMSO = 0%); higher = more growth rescue independent of IKZF1; conditions: compound concentration: 5 uM; AraC concentration: 0.3 uM; overnight pretreatment + 4 days AraC
Outline: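 HEK293FT cells carrying only an engineered kinase construct were plated at 300 per well (384-well) and given 5 μM compound 2 h later. Following overnight at 37 °C, a nucleoside suicide substrate (0.3 μM) plus medium was added for 4 days. Hoechst 33342-stained nuclei were imaged and counted on day 5, with 100% assigned to wells without suicide substrate and 0% to substrate plus vehicle on each plate.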

Row | Compound | relative growth in counter assay
1 | N=c1ccn2c(n1)O[C@H]1[C@H](O)[C@@H](CO)O[C@H]12 [Cyclocytidine HCl] | -34%
2 | NCCNc1ccc(NCCN)c2c1C(=O)c1ccncc1C2=O.O=C(O)/C=C\C(=O)O.O=C(O)/C=C\C(=O)O [Pixantrone (dimaleate)] | -13%
3 | c1ccc(C(NCc2cccnc2)(c2ccccc2)c2ccccc2)cc1 | 3.05%
4 | C=CC(=O)Nc1cccc(Oc2nc(Nc3ccc(N4CCN(C)CC4)cc3)ncc2Cl)c1 | -29.5%
5 | O=c1[nH]c(=O)n([C@H]2C[C@H](O)[C@@H](CO)O2)cc1F [Floxuridine] | -29.6%
6 | COc1ccc(CCN(C)CCc2ccc(OC)c(OC)c2)cc1OC | 5.51%
7 | Cc1cc(Nc2ncc(Cl)c(Nc3ccccc3S(=O)(=O)C(C)C)n2)c(OC(C)C)cc1C1CCN(CC(=O)NCCNc2cccc3c2C(=O)N(C2CCC(=O)NC2=O)C3=O)CC1 (centres undefined) | 3.63%
8 | CCCCCCCC/C=C\CCCCCCCC(=O)NCCO [oleoylethanolamide] | 0.5%
9 | Cn1c(=O)n(-c2ccc(C(C)(C)C#N)cc2)c2c3cc(-c4cnc5ccccc5c4)ccc3ncc21 [Dactolisib (BEZ235, NVP-BEZ235)] | -20.5%
10 | COc1cc(CN(CCN)C(=O)c2cccs2)ccc1OCc1ccccc1 | 7.03%
11 | Clc1ccc(C(Cn2ccnc2)OCc2ccc(Sc3ccccc3)cc2)c(Cl)c1 (centres undefined) [Fenticonazole nitrate] | -4.73%
12 | CC(C)/N=c1\cc2n(-c3ccc(Cl)cc3)c3ccccc3nc-2cc1Nc1ccc(Cl)cc1 | -8.1%
13 | CN(C)CCOC1=Cc2ccccc2Sc2ccc(Cl)cc21 [zotepine] | 2.78%
14 | O=c1[nH]c2ccccc2n1C1CCN(CCOc2ccccc2)CC1 [oxiperomide] | -11.6%
15 | O=C(Nc1ccc2[nH]ccc2c1)c1ccccc1 | -3.62%
16 | Cn1c(NCCN(CCO)CCCc2ccc([N+](=O)[O-])cc2)cc(=O)n(C)c1=O [nifekalant] | -3.87%
17 | COC1CCN(c2cccc(-c3cc(NC(C)=O)nc(-n4nc(C)cc4C)n3)n2)CC1 | 7.56%
18 | C=C1/C(=C\C=C2/CCC[C@]3(C)[C@@H]([C@H](C)CCCC(C)(C)O)CC[C@@H]23)C[C@@H](O)C[C@@H]1O [Calcitriol] | -0.18%
19 | CSCC1CN(/N=C/c2ccc([N+](=O)[O-])o2)C(=O)O1 (centres undefined) [Nifuratel] | -3.74%
20 | NC(=O)N1c2ccccc2CC(=O)c2ccccc21 | 5.74%

Row | Compound | relative growth in counter assay
21 | COc1cccc2c1C(=O)c1c(O)c3c(c(O)c1C2=O)C[C@@](O)(C(=O)CO)C[C@@H]3O[C@H]1C[C@H](N)[C@H](O[C@@H]2CCCCO2)[C@H](C)O1 [Pirarubicin] | -33.8%
22 | Cc1cc(Nc2ncc(Cl)c(Nc3ccccc3S(=O)(=O)C(C)C)n2)c(OC(C)C)cc1C1CCN(CCOCCOCCNC(=O)CNc2cccc3c2C(=O)N(C2CCC(=O)NC2=O)C3=O)CC1 (centres undefined) | 9.17%
23 | OC(c1cc(C(F)(F)F)nc2c(C(F)(F)F)cccc12)C1CCCCN1 (centres undefined) [Mefloquine HCl] | -1.31%
24 | NC(=S)N/N=C/c1ncccc1N [Triapine] | -34.8%
25 | CNC(=O)Nc1ccc(-c2nc(N3CC4CCC(C3)O4)c3cnn(C4CCC5(CC4)OCCO5)c3n2)cc1 | -32.9%
26 | CN1CCN(CCCN2c3ccccc3Sc3ccc(Cl)cc32)CC1 | 4.19%
27 | CNC(=O)c1cccc(-c2ccc3c(N4CCOC[C@@H]4C)nc(N4CCOC[C@@H]4C)nc3n2)c1 [Vistusertib (AZD2014)] | -33%
28 | CCCCC1C(=O)N(c2ccccc2)N(c2ccc(O)cc2)C1=O (centres undefined) | -34.9%
29 | c1ccc2c(c1)CCC[C@H]2Nc1nc2ccccc2[nH]1 | -1.81%
30 | CCC(=O)O[C@@H]1CC(=O)O[C@H](C)C/C=C/C=C/[C@H](OC(C)=O)[C@H](C)C[C@H](CC=O)[C@H](O[C@@H]2O[C@H](C)[C@@H](O[C@H]3C[C@@](C)(OC(C)=O)[C@@H](OC(=O)CC)[C@H](C)O3)[C@H](N(C)C)[C@H]2O)[C@H]1OC [Midecamycin Acetate] | 2.69%
31 | COc1cc2c(cc1OC)[C@@H]1Cc3ccc(OC)c(OC)c3CN1CC2 [Rotundine] | -31.5%
32 | O=C(N/N=C/c1ccc([N+](=O)[O-])o1)c1ccc(O)cc1 | -1.19%
33 | OC1(c2ccc(Cl)c(C(F)(F)F)c2)CCN(CCCC(c2ccc(F)cc2)c2ccc(F)cc2)CC1 | -26%
34 | CC[C@@]1(O)C(=O)OCc2c1cc1n(c2=O)Cc2cc3cc(O)ccc3nc2-1 [10-Hydroxycamptothecin] | -34%
35 | NS(=O)(=O)Cc1noc2ccccc12 [zonisamide] | 2.4%
36 | O=C(Nc1cccc(C(F)(F)F)c1)Nc1ccc(Br)cc1-c1nnn[nH]1 | -0.22%
37 | Oc1c(Cl)cc(Cl)c(Cl)c1Cc1c(O)c(Cl)cc(Cl)c1Cl [Hexachlorophene] | 0.51%
38 | CCCCOC(=O)c1ccc(N)cc1 | -2.73%
39 | CCN(CC)CCOc1ccc2c(c1)C(=O)c1cc(OCCN(CC)CC)ccc1-2 | -26.5%
